The test system of the test is Imidazoline I2. The test can be described thus: CYP450 and receptor off-target profile – biochemical, Ricerca HitProfilingScreen, selectivity assay for S1P4 agonist project, late-stage follow-up (AID 504400). The conditions noted are these: Ricerca radioligand binding/enzyme panel plus CYP450, Central, at 10 µM, hits give high values.

Values without a mark were called inactive. No rule for the calls is given here.

As to `Clc1ccc(OCCOc2ccc(Br)nc2Br)c(Cl)c1`, the inhibition is 9%.
